The list is not random: actives were taken first. Their share in the collection is about 2.3%.
mIDH1 inhibitor = inhibitors of human mutant IDH1 R132H. O75874. AID 602179. IDH1-R132H enzyme, NADPH consumption, diaphorase/resazurin fluorescence. Potency, µM (titrated, usually from 76.6 µM), inactives show top-dose activity change, negative = inhibition, hits mostly inhibitors. 0.093% of 390,000 active; note: potency is the fitted concentration of half-maximal effect; % is set by controls: 0 for no effect and ±100 for the full control effect; nearly all actives have a fitted effect of over 65% in size
Target sequence (O75874 whole entry R132H, stated change not applied): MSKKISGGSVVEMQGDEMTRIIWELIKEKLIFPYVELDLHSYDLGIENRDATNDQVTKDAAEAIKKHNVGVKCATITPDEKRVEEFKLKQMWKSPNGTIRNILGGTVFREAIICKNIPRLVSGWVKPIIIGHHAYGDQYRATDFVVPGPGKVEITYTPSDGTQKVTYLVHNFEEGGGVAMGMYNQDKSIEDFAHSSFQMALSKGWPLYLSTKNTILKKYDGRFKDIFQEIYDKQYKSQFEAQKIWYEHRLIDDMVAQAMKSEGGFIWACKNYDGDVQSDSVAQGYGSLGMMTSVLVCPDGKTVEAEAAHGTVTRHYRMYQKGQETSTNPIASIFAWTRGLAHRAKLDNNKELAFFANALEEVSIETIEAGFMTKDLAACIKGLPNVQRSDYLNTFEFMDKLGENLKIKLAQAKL
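IDH1-R132H (0.5 ug/mL) preincubated 30 min with compound, then NADPH (0.016 mM) and alpha-KG (2 mM) added; 80 min at RT, pH 7.5. Remaining NADPH coupled via diaphorase/resazurin to fluorescence (540/590 nm); concentration-response curves normalized to no-enzyme control.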
A549 tox = counter-screen for Nrf2 inhibitors: cytotoxicity in A549 cells; 0.16% of 390,000 active; AID 504648; A549 ARE-Fluc cells, CellTiter-Fluor viability, 18-24 h; Potency, µM (highest dose often 46 µM), for inactives: at the highest dose activity change, negative = cytotoxicity, actives largely listed as inhibitors; note: potency is the fitted concentration of half-maximal effect; % is set by controls: 0 for no effect and ±100 for the full control effect
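A549 ARE_Fluc cells in 5% FBS OPTI-MEM were exposed to compounds in concentration-response for 18-24 h at 37 deg C. Viability was read by CellTiter-Fluor fluorescence (Ex 405/Em 525) after 30 min, before the luciferase read.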
Anesthetic bind = candidate novel general anesthetic via apoferritin binding; P02791; apoferritin/1-aminoanthracene competitive binding, fluorescence; Potency, µM (titrated, usually from 77.5 µM), inactives show top-dose activity change, negative = displacement, actives largely listed as inhibitors; 0.074% of 350,000 active; note: potency is the fitted concentration of half-maximal effect; % is set by controls: 0 for no effect and ±100 for the full control effect; nearly all actives have a fitted effect of over 20% in size
Target sequence (P02791 2-175 limits assumed): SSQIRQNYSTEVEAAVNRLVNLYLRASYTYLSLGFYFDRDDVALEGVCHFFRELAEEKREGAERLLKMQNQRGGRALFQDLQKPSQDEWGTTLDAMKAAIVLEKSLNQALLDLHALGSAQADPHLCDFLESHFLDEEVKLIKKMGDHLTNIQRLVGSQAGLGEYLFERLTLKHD
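Probe: 1-aminoanthracene (50% saturated, PBS). Protein: horse-spleen apoferritin, 10 uM. Incubation: 10 min, room temperature. Detection: 380 nm excitation, 535 nm emission. Analysis: normalized response, four-parameter Hill.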
Nrf2 inh = Nrf2 pathway inhibition; 2.1% of 360,000 active; A549 ARE-Fluc reporter, luciferase luminescence, 18-24 h; Potency, µM (titrated, usually from 46 µM), without a hit: at the top dose activity change, negative = inhibition, hits mostly inhibitors; note: potency is the fitted concentration of half-maximal effect; % is set by controls: 0 for no effect and ±100 for the full control effect; nearly all actives have a fitted effect of over 60% in size
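A549 ARE_Fluc cells (5000/well, 5% FBS OPTI-MEM) pre-incubated 2 h, then treated with compounds 18-24 h at 37C/5% CO2 in concentration-response. CellTiter-Fluor viability read first; BugLite luciferase luminescence after 15 min at room temperature gives Nrf2 activity.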
Giardia killer = Giardia lamblia killing; activity change, % at 7.66 µM, hits read low; Giardia lamblia trophozoite viability; AID 540267; 0.15% of 340,000 active; in the data active = activity change below about -80%; inconclusive = between about -30% and that limit;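 note: parasites exposed to compound for two days anaerobically before the ATP read; % is set by controls: 0 for no effect and ±100 for the full control effect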
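Giardia lamblia trophozoites (100 cells/well) were incubated with compounds for 48 h at 37 deg C under anaerobic conditions. Viability was read as ATP content by one-step luminescence after 15-30 min at room temperature.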
Nrf2 ARE act = Nrf2 pathway activation | 0.31% of 410,000 active | Potency, µM (doses to about 46.1 µM), inactives show top-dose activation, most hits filed as activators | AREc32 ARE-luciferase reporter (MCF7-derived line), luminescence, 24 h; note: potency is the fitted concentration of half-maximal effect; % of control where 0% means no effect; nearly all actives have a fitted effect of over 65% in size
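Luciferase luminescence (Steady-Glo, 30 min at room temperature) served as the read-out of ARE activation in AREc32 cells treated with compounds for 24 hr at 37 deg C.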
Starred values were filed as active, the others as inactive; ? = inconclusive; . = no result shown; ! = not active in a repeat; [ ] = another dose, or the depositor's remark. Unless noted, calls come from the whole dose curve; as a rule, active = well fitted curve in the direction sought with a large enough effect; inconclusive = small, poorly fitted or top-dose-only effect, or another doubt; inactive = no such curve, though single readings can be large; an effect the other way counts as inactive or inconclusive.

SMILES | mIDH1 inhibitor | A549 tox | Anesthetic bind | Nrf2 inh | Giardia killer | Nrf2 ARE act
Cn1c(SCc2ccc(C(F)(F)F)cc2)nc2c([nH]c3ccccc32)c1=O | 4.6% | 3.5% | -4.2% | . | . | 0.6%
COC(=O)c1sccc1NC(=O)c1ccccc1[N+](=O)[O-] | 0.9% | -2.2% | -8.6% | -1.1% | 2.0 | 11.2µM*
COc1cccc(NS(=O)(=O)c2ccc3[nH]cc(C(=O)NCCC(C)C)c(=O)c3c2)c1 | 1.4% | -14.7% | ? | 16.4µM* | 7.3 | 3.5%
CN=c1sc(C(=O)Nc2ccccc2)c(C)n1C | 3.3% | -2.2% | -0.1% | ? | 11.0 | 4.1%
O=C(NCc1ccccc1Cl)c1ccc(CS(=O)(=O)c2ccccc2)o1 | -9.4% | 1.8% | -9.7% | 11.1% | 4.2 | 1.7%
Cc1[nH]n(-c2ccccc2)c(=O)c1C(=O)c1ccccc1 | 3.8% | ? | 5.5% | ? | -7.0 | -0.4%
CCCCCCN1C=C/C(=C\C=C(C#N)C#N)c2ccccc21 | -3.3% | 6.51µM* | -8.8% | 18.4µM* | -29.1 | -0.8%
C/C(=N\Nc1ncnc2sc(C)c(C)c12)c1ccccn1 | 4.7% | 23.1µM* | -7.1% | ? | -0.1 | 22.8%
CN(C)S(=O)(=O)c1cccc(-c2nn(-c3ccccc3)cc2/C=C2\SC(=S)NC2=O)c1 | ? | ? | 2.5% | 16.4µM* | -11.9 | 4.4%
COc1ccccc1N(CC(=O)NCCSCc1ccccc1)S(=O)(=O)c1ccc(C)cc1 | -1.7% | -2.5% | 51.2% | 14.6µM*! | 2.6 | -0.1%
O=S(Cc1ccc(Br)cc1)Cc1nnc(SCc2ccc(Cl)cc2)n1-c1ccccc1 (stereo unspecified) | 2.3% | ? | 60.8% | 16.4µM* | 2.3 | 3.0%
Cc1ccc(S(=O)(=O)N2CCOCC2)cc1C(=O)N1CCN(c2ccc(C(F)(F)F)cn2)CC1 | -0.8% | -0.2% | . | 25.9µM* | -3.7 | 4.1%
COc1ccc(C(=O)O/N=C(/C)c2cccs2)cc1 | 6.2% | 9.7% | -17.6% | . | 3.3 | 17.8µM*
Cc1ccc(NC(=O)C2CC(=O)N(Cc3ccccc3)C2)cc1S(=O)(=O)N1CCCCCC1 (stereo unspecified) | -1.3% | -13.6% | -15.9% | ? | -9.2 | -0.2%
COc1ccccc1C(=O)Nc1nc2ccc(S(=O)(=O)N3CCCC3)cc2s1 | -1.7% | -7.3% | 2.6% | . | . | 3.4%
O=C(NC(=S)Nc1cccc(Cl)c1N1CCCCC1)c1ccco1 | 2.6% | -13.6% | ? | ? | -9.7 | 11.2%
CCOc1cccc(C(=O)Nc2ccc3oc(Cc4ccc(Cl)cc4)nc3c2)c1 | -0.6% | ? | -3.9% | 20.6µM* | -5.4 | -0.3%
O=C(Nc1nc2ccccc2[nH]1)c1ccc(F)cc1 | 4.7% | 4.1% | -7.9% | ? | ? | 2.1%
COC(=O)c1ccccc1NC(=O)CSc1nc(C)cc(C)n1 | 12.0% | 13.0% | -13.5% | -10.0% | 18.7 | 0.2%
CC(C)c1ccc(NC(=O)CSc2n[nH]c(=O)n2Cc2ccco2)cc1 | -3.5% | -4.1% | -8.3% | 10.3µM* | 7.9 | 5.4%
CCN(Cc1nc2ccccc2c(=O)[nH]1)C(=O)COc1ccccc1Cc1ccccc1 | -13.1% | -14.6% | . | 16.4µM* | -1.4 | 1.5%
CCOC(=O)C(C(=O)OCC)c1cc(Br)c2noc3c2c1C(=O)c1ccccc1-3 | 15.7% | ? | -13.8% | -17.9% | -21.8 | 3.1%
COc1ccc(CC(=O)Nc2nc(C(C)(C)C)cs2)cc1 | -4.0% | ? | -4.2% | 13µM* | -23.6 | 2.5%
O=C(Nc1cc(F)ccc1F)N1CCN(c2ccnc3cc(Cl)ccc23)CC1 | 4.1% | -2.1% | -15.5% | 16.4µM* | -13.2 | 2.7%
COc1cc(-c2noc(-c3ccc(N4CCOCC4)c([N+](=O)[O-])c3)n2)cc(OC)c1OC | 13.8% | -1.7% | -12.1% | ? | . | -0.1%
SMILES | mIDH1 inhibitor | A549 tox | Anesthetic bind | Nrf2 inh | Giardia killer | Nrf2 ARE act
CC[n+]1ccc(/C=C2\Sc3ccccc3N2CCCS(=O)(=O)[O-])c2ccccc21 | 4.3% | -8.1% | -4.9% | -2.6% | -7.1 | 1.9%
N#Cc1ccc2c(c1)C[C@]1(c3ccsc3)OC3=C(C(=O)OC4(CCCCC4)C3)C2O1 | . | . | -18.3%[15.3 µM] | . | . | .
O=C(NCc1ccccc1)C1c2ccccc2OCC(=O)N1Cc1ccccc1 (stereo unspecified) | . | . | . | . | . | -0.3%
CN(Cc1ccccc1)C(=O)c1ccc2c(c1)N(Cc1ccc(Cl)cc1)C(=O)c1ccccc1S2=O (stereo unspecified) | 10.8% | -29.1% | -13.8% | 20.6µM* | . | 0.4%
O=C(NCC1CCCN1S(=O)(=O)c1cccs1)c1cccc(F)c1 (stereo unspecified) | 9.4% | -12.7% | . | 13µM* | 0.9 | 1.9%
Cc1cccc(OCC(=O)Nc2ccc(N3CCN(C(=O)c4ccco4)CC3)cc2)c1C | 1.8% | 3.2% | 23.3% | -1.1% | -10.2 | -0.3%
O=C(COc1ncnc2ccccc12)Nc1cccc(S(=O)(=O)N2CCOCC2)c1 | 3.0% | -3.3% | -14.6% | 4.5% | 16.1 | -0.1%
O=C(CSc1nc2cc(Cl)ccc2s1)Nc1cccc(S(=O)(=O)N2CCOCC2)c1 | 1.4% | -4.9% | -9.1% | 23.1µM* | 12.3 | 0.1%
CCc1noc(C)c1C(=O)Nc1nc(-c2cc(OC)ccc2OC)cs1 | -2.1% | 2.3% | . | -11.4% | 6.8 | 2.6%
NS(=O)(=O)c1ccc(NC(=O)COC(=O)C2(c3ccccc3F)CCCC2)cc1 | 0.4% | ? | -0.2% | 20.6µM* | -10.2 | 0.4%
COc1cc(OC)c(-c2nn3c(-c4cc(C)[nH]n4)nnc3s2)cc1OC | . | 0.0% | . | ? | 11.1 | .
COc1ccccc1N1CCN(S(=O)(=O)c2ccc3[nH]c4c(c3c2)CCCC4)CC1 | -1.6% | -12.2% | 2.9% | 23.1µM* | . | 0.4%
C/C=C(\C=C\[C@@H](C)C/C=C/CC/C=C/C=C\C[C@@H](OC)/C(C)=C\C=C(C)C)CC(=O)O | . | . | 13.4% | . | . | .
NC1=C(Cl)C(=O)c2ccc(S(N)(=O)=O)cc2C1=O | 16.6% | 5.8µM* | . | 3.26µM* | -5.9 | -3.7%
C=CC[C@@H](CC(=O)N(CCO)Cc1ccccc1)C(=O)NC[C@@H](OC(=O)[C@@H](CC=C)Cc1ccc(F)cc1)c1ccccc1 | -6.5% | -5.2% | . | -0.1% | 1.6 | -0.9%
CC1CCc2c(sc3nnn(CC(=O)Nc4c(C(C)C)cccc4C(C)C)c(=O)c23)C1 (stereo unspecified) | -4.0% | 8.2% | -7.2% | 9.6% | . | 0.4%
Cc1sc2ncnc(N3CCC(C(=O)Nc4ccc(S(N)(=O)=O)cc4)CC3)c2c1C | -1.6% | 10.0% | . | ? | 0.2 | 0.2%
COc1ccc(CCC(=O)Nc2ccc(Cl)c(S(=O)(=O)N3CCCC3)c2)cc1 | 3.3% | -1.7% | -1.1% | 18.4µM* | -2.7 | -0.2%
CC(C)(C)OC(=O)N1CCC(c2c(C(=O)NC3CCN(Cc4ccccc4)CC3)cnn2-c2ccc(F)cc2F)CC1 | 7.1% | -12.1% | -18.2% | ? | . | 2.3%
CC(=O)OCC(=O)C1(O)CCC2C3CC(F)C4=CC(=O)CCC4(C)C3C(=O)CC21C (stereo unspecified) | -0.2% | -3.4% | . | -27.4% | 1.8 | -0.3%
CCCN(C)C1CN(Cc2cn(Cc3ccc(C)cc3)nn2)S(=O)(=O)C1 (stereo unspecified) | . | . | . | . | . | 0.1%
O=C(COC(=O)c1cccs1)Nc1ccccc1[N+](=O)[O-] | -6.4% | 6.4% | -16.3% | 3.9% | 9.5 | 11.2µM*
